These results are taken from PubChem BioAssay (EPA / NIEHS).

Usually AC50 stands for the concentration giving half of the maximal activity seen.

Molecules are shown by their SMILES. Results filed as inconclusive are left out. Calls of active or inactive are those of the source. The calls were made as follows: active = hit-call score of the fitted dose curve at least 0.9, where 1 is the maximum; inconclusive = response in the unintended direction; inactive = score below 0.9.

Test [1] in a line: TOX21_p53_BLA_p2_viability: Viability Assessment in the Tox21 HCT-116 p53 Agonism Beta-lactamase Assay, Phase 2 (AID 2283591).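 Also: compound exposure lasted 16 h at 37 °C; actives lower the ATP signal meaning cytotoxicity.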 The essentials:
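Cytotoxicity readout: CellTiter-Glo ATP luminescence, 30 min at room temperature, after the beta-lactamase read. Cells were HCT116 exposed 16 h at 37C to compounds pin-transferred at 217-fold dilution from DMSO stocks.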

Test [2] deals with Cellular tumor antigen p53 (Homo sapiens) (UniProt P04637). The test is described as follows: TOX21_p53_BLA_p2_ratio: Tox21 HCT-116 p53 Agonism Beta-lactamase Assay, Ratio, Phase 2 (AID 2283592). In a few lines:
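In this cell-based reporter format, HCT116 cells were dosed with chemicals delivered from DMSO by 217-fold dilution and incubated 16 h at 37C. Emission at 460 and 530 nm after 2 h CCF4-AM loading provided the ratio, fitted upward versus DMSO.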

Test [3] in a line: TOX21_p53_BLA_p3_viability: Viability Assessment in the Tox21 HCT-116 p53 Agonism Beta-lactamase Assay, Phase 3 (AID 2283593).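 Also: cells exposed to compound for 16 h before reading.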 In a few lines:
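Cellular ATP was quantified by CellTiter-Glo luminescence, read after 30 min at room temperature. Beforehand, HCT116 cells (4000/well) received compound 5 h post-seeding, 217-fold diluted from DMSO, then incubated 16 h at 37C.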

Test [4] is described as follows: TOX21_p53_BLA_p4_viability: Viability Assessment in the Tox21 HCT-116 p53 Agonism Beta-lactamase Assay, Phase 4 (AID 2283597).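 Also: hits lower the luminescence signal meaning cytotoxicity.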 The essentials:
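We seeded HCT116 p53 reporter cells at 4000/well and waited 5 h. We then added compounds in DMSO at a 217-fold dilution and incubated for 16 h. Viability was read as CellTiter-Glo luminescence after 30 min at RT.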

Test [5] has as its target Cellular tumor antigen p53 (Homo sapiens) (UniProt P04637). The test is described as follows: TOX21_p53_BLA_p5_ratio: Tox21 HCT-116 p53 Agonism Beta-lactamase Assay, Ratio, Phase 5 (AID 2283599). In a few lines:
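Beta-lactamase reporter ratio (blue 460 nm over green 530 nm, 405 nm excitation) after 2 h CCF4-AM loading, in HCT-116 cells exposed 16 h at 37 C to compounds pinned at 217-fold dilution. Increases relative to DMSO baseline scored.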

The nature of test [6]: TOX21_p53_BLA_p5_viability: Viability Assessment in the Tox21 HCT-116 p53 Agonism Beta-lactamase Assay, Phase 5 (AID 2283600). The essentials:
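Compounds, pinned from DMSO at 217-fold dilution, were left on the cells for 16 h. The viability endpoint was ATP content measured by CellTiter-Glo luminescence, where falling signal reflects cytotoxicity.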

Test [7] has as its target Cellular tumor antigen p53 (Homo sapiens) (UniProt P04637). Briefly: TOX21_p53_BLA_p4_ratio: Tox21 HCT-116 p53 Agonism Beta-lactamase Assay, Ratio, Phase 4 (AID 2283601). The essentials: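 Signal is the blue/green (460nm/530nm) ratio of cleaved versus uncleaved CCF4-AM substrate, read after 2 h substrate loading. Cells were HCT116 carrying the p53-responsive beta-lactamase reporter, dosed 16 h at 37C, 5% CO2; CellTiter-Glo measured in parallel.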

Test [8] is described as follows: TOX21_PR_BLA_Followup_Agonist_viability: Viability Assessment in the Tox21 HEK293 Progesterone Receptor (PR) Agonism Beta-lactamase Follow-Up Assay (AID 2283935).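 Also: signal loss means lower viability so actives are cytotoxic.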 The essentials: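 PR-UAS-bla HEK293T cells in 2% charcoal-stripped FBS medium, plated 6 hr before compound addition, exposed 16 hr at 37C. Viability read by CellTiter-Glo ATP luminescence after 30 min at room temperature, in the same wells as the beta-lactamase readout.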

The nature of test [9]: TOX21_PR_BLA_Followup_Antagonist_viability: Viability Assessment in the Tox21 HEK293 Progesterone Receptor (PR) Antagonism Beta-lactamase Follow-Up Assay (AID 2283936).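 Also: hits lower the luminescence signal meaning cytotoxicity.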 In a few lines:
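PR-UAS-bla HEK293T cells (3,000/well, 2% charcoal-stripped FBS) given compound plus R5020 agonist, 16 h at 37C. CellTiter-Glo added after bla read, 30 min at room temperature; luminescence loss indicates cytotoxicity.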

Test [10] is described as follows: TOX21_PR_LUC_Followup_Agonist_viability: Viability Assessment in the Tox21 HEK293 Progesterone Receptor (PR) Agonism Luciferase Follow-Up Assay (AID 2283941).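 Also: loss of signal means cytotoxicity so actives lower viability.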 The essentials: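 HEK293-PR-A-luc cells, kept in 10% charcoal-stripped FBS medium, were treated with compounds for 16 h at 37C. Viability read as cellular ATP by luciferase-coupled luminescence; loss of signal indicates cytotoxicity.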

Cellular tumor antigen p53 (Homo sapiens), sequence (P04637 whole entry, looked up): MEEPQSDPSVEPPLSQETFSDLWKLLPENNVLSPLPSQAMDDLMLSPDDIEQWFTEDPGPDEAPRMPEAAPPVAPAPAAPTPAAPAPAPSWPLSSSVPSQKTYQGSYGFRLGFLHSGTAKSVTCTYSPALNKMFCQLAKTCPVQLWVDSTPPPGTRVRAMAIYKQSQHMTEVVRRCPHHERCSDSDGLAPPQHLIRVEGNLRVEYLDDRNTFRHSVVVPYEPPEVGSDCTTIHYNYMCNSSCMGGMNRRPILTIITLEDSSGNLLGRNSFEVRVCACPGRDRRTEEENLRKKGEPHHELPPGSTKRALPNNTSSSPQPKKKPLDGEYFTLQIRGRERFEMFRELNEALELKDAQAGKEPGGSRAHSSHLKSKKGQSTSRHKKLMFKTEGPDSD

Take `Cc1cc(N)c2cc(NC(=O)Nc3ccc4nc(C)cc(N)c4c3)ccc2n1`: the result in test [1], in test [2], in [3], in test [5], in test [6] and in test [7] was inactive. The AC50 in test [4] is 29.7 µM (active).

`O=P(O)(O)C(Sc1ccc(Cl)cc1)P(=O)(O)O`: the compound was called inactive in [1], in test [2], in [3], in [4], in [5] and in test [6].

On to `C=CCCC`, for which the result in test [1], in test [2], in test [3], in [4], in test [5] and in test [6] was inactive.

Turning to `Clc1ccc2c(c1)CCc1cccnc1C2=C1CCNCC1`, the compound was classed as inactive in [1], in [2], in test [3], in test [4], in [5] and in [6]. Further, the outcome in test [7] was inactive.

Regarding `CCOc1ccc(N=C(C)Nc2ccc(OCC)cc2)cc1`, the compound was called inactive in test [1], in test [2], in test [3], in [4], in [5] and in test [6].

For the compound `O=C1c2ccccc2Cc2ccccc21`, the call in [1], in [2], in [3], in test [4], in test [5] and in test [6] was inactive. Besides, the result in test [7] was inactive.

For `COc1ccc(CNCC(O)COc2ccc3[nH]c(=O)ccc3c2)cc1OC` (stereo not drawn), the result in [1], in test [2], in [3], in test [4], in test [5] and in test [6] was inactive. Besides, the outcome in [7] was inactive.

Consider `O=C(O)COc1ccc(C(=O)c2cccs2)c(Cl)c1Cl`, for which the compound was classed as inactive in test [1], in test [2], in test [3], in test [4], in test [5] and in [6]. Further, the result in test [7] was inactive.

For the compound `O=C(O[C@H]1CN2CCC1CC2)N1CCc2ccccc2[C@@H]1c1ccccc1`, the compound was classed as inactive in [1], in test [2], in test [3], in test [4], in test [5] and in test [6].

For the compound `Nc1cccc(S(=O)(=O)O)c1`, the result in test [1], in test [2], in [3], in [4], in test [5] and in [6] was inactive. Further, the outcome in test [7] was inactive.

As to `O=C(CCCN1CCN(c2ccc(F)cc2)CC1)NC1c2ccccc2CSc2ccccc21` (stereo not drawn), the compound was called inactive in [1], in test [2], in [3], in test [4], in [5] and in test [6].

Turning to `CC1(C)C(=O)C(C)(C)C1=O`, the compound was classed as inactive in test [1], in [2], in [3], in test [4], in [5] and in [6].

Take `CC(C)CN(C[C@@H](O)[C@H](Cc1ccccc1)NC(=O)O[C@H]1CO[C@H]2OCC[C@H]21)S(=O)(=O)c1ccc(N)cc1`: the compound was called inactive in test [1], in test [2], in [3], in [4], in test [5] and in [6]. Further, the outcome in test [7] was inactive.

Turning to `CC[N+]1(CC)CCC(=C(c2ccccc2)c2ccccc2)C1C` (stereo not drawn), the call in test [1], in test [2], in test [3], in test [4], in [5] and in test [6] was inactive.

Consider `CC(C)(COP(=O)(O)OP(=O)(O)OC[C@H]1O[C@@H](n2cnc3c(N)ncnc32)[C@H](O)[C@@H]1OP(=O)(O)O)C(O)C(=O)NCCC(=O)NCCS` (stereo partly drawn), for which the outcome in [1], in test [2], in test [3], in test [4], in test [5] and in test [6] was inactive.

Turning to `CCCCCCCCCCCC(=O)OC[C@@H](O)[C@H]1OC[C@H](OCCO)[C@H]1OCCO`, the outcome in test [1], in [2], in test [3], in test [4], in test [5] and in test [6] was inactive. Besides, in test [7], the result was inactive.

Consider `CCCCCCCCCCC(=O)O`, for which the compound was classed as inactive in test [1], in [2], in test [3], in [4], in test [5] and in [6].

As to `COC(=O)[C@H]1[C@H]2C[C@@H]3c4[nH]c5cc(OC)ccc5c4CCN3C[C@H]2C[C@@H](OC(=O)/C=C/c2cc(OC)c(OC)c(OC)c2)[C@@H]1OC`, the call in test [1], in test [2], in [3], in test [4], in test [5] and in test [6] was inactive. Moreover, in [7], the result was inactive.

With `COc1cc(Br)c(C[N+]2(CCOCCC3CCC4CC3C4(C)C)CCOCC2)cc1OC` (stereo not drawn), the compound was called inactive in test [1], in [2], in test [3], in test [4], in test [5] and in test [6].

For `CN1CCN(CCC=C2c3ccccc3Sc3ccc(S(=O)(=O)N(C)C)cc32)CC1`, the call in test [1], in [2], in [3], in test [5] and in test [6] was inactive. Further, the AC50 in [4] is 34.9 µM (active); in [7] it was 43.7 µM (active).

With `C[N+]1(C)CCC(OC(=O)C(O)(c2ccccc2)C2CCCC2)C1` (stereo not drawn), the result in [1], in test [2], in [3], in [4], in test [5] and in [6] was inactive. Also, the result in test [7] was inactive.

In the case of `Cc1cc(CC(=O)O)c(C)n1-c1ccc(Cl)cc1`, the compound was called inactive in test [1], in test [2], in test [3], in test [4], in test [5] and in [6]. In addition, in test [7], the result was inactive.

Regarding `O=c1[nH]cnc2[nH]cc(CN3CCCCC3)c12`, the call in test [1], in test [2], in test [3], in test [4], in [5] and in test [6] was inactive.

Consider `CCOC(=O)NNc1ccc(N(CC)CC(C)O)nn1` (stereo not drawn), for which the compound was called inactive in test [1], in [2], in [3], in [4], in test [5] and in [6]. Besides, in test [7], the result was inactive.

As for `CCCC[P+](C)(CCCC)CCCC`, the outcome in test [1], in test [2], in test [3], in test [4], in test [5] and in [6] was inactive. Moreover, the result in test [7] was inactive.

As to `C[C@]12CCC(=O)C=C1[C@@H]1C[C@@H]1[C@H]1[C@@H]3[C@@H]4C[C@@H]4[C@@]4(CCC(=O)O4)[C@@]3(C)CC[C@@H]12`, the call in test [1], in test [3], in test [4], in test [5], in [6] and in [8] was inactive. Moreover, the compound was classed as inactive in [9] and in test [10]. Moreover, the AC50 in test [2] was 43.4 µM (active).
